Assay outcomes: PubChem BioAssay, several laboratories
Insulin prom inh – inhibitors of insulin promoter-driven GFP, primary screen, imaging, TRM-6 cells (human fetal islet line), eGFP reporter, cell count | reporter expression induced with tamoxifen | inhibition, % at 2 µM | 130,000 compounds, 0.9% hits | AID 1273, 2008;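 active = inhibition above the mean plus 3 SD, with well images judged a real hit on visual review, cut at about 60% in these data, passing the limit was not always enough; inconclusive = inhibition over the cutoff but images rejected on review; inactive = inhibition not above the cutoff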
E-sel TNF inh – E-selectin induction blockers in HUVEC – imaging, immunofluorescence, high content, primary screen | inhibition, % at 2 µM | HUVEC TNFa-induced E-selectin immunofluorescence | AID 1246, 2008 | 120,000 compounds, 0.71% hits;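 active = inhibition above the batch mean plus 3 SD, and confirmed as a hit on visual image review, cut at about 43% in these data; inconclusive = passes the inhibition cutoff but fails visual image review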;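 also: 0% = TNF-stimulated DMSO wells and 100% = unstimulated control wells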
HUVEC tox TNFa – cytotoxicity in TNFa-stimulated HUVEC, primary screen, cytotoxicity control for VCAM1 expression modulator project, imaging, Hoechst nuclei count; HUVEC TNFalpha-stimulated, Hoechst cell count; cell count reduction, % at 2 µM; 93,000 compounds, 0.17% hits; AID 848, 2007;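 active = cell count reduction exceeding the screen mean by over 5 SD, scaled to untreated wells per plate, cut at about 78% in these data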;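 also: cells counted after 24 h of TNF alpha exposure following the 1 h pretreatment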
Phagocyt inh – inhibitors of macrophage phagocytosis, primary screen, imaging, J774A.1 cells, IgG beads; J774A.1 macrophage IgG-bead phagocytosis; 110,000 compounds, 0.07% hits; inhibition, % at 5 µM;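 active = inhibition above the mean of the plate negative controls plus 5 SD, cut at about 13% in these data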;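 also: phagocytic index as fraction of beads internalized from green versus red external bead signal; plate controls were DMSO negative control for no effect and cytochalasin-D positive control for full effect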
cytoskel mod – modifiers of F-actin cytoskeleton organization, primary screen, imaging, HUVEC, phalloidin staining, high-content imaging | inhibition, % at 2 µM | AID 836, 2007 | HUVEC TNFa F-actin phalloidin imaging | 91,000 compounds, 0.18% hits;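 active = inhibition above the batch mean plus 3 SD and confirmed as a hit by visual image inspection, cut at about 30% in these data, passing the limit was not always enough; inconclusive = above the inhibition threshold but rejected on visual inspection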
VCAM1 TNFa inh – inhibitors of TNFa-induced VCAM1 expression, primary screen, imaging, HUVEC, TNFa stimulus, immunofluorescence | HUVEC TNFa-induced VCAM-1 immunofluorescence, high-content imaging | inhibition, % at 2 µM | AID 802, 2007 | 95,000 compounds, 0.48% hits;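 active = inhibition above the batch mean plus 3 SD, with images confirmed as a hit by eye, cut at about 37% in these data; inconclusive = inhibition above that limit but hit not confirmed in images; inactive = inhibition not above that limit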;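 also: 0% = TNF-stimulated DMSO wells and 100% = unstimulated control wells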
Starred values were filed as active, the others as inactive; ? = inconclusive; . = no result shown; [ ] = another dose, or the depositor's remark. Most compounds without a hit are left out; they make up all but 1.6% or so of the library.

SMILES	Insulin prom inh	E-sel TNF inh	HUVEC tox TNFa	Phagocyt inh	cytoskel mod	VCAM1 TNFa inh
O=C(Nc1ccc(Cl)c(S(=O)(=O)N2CCOCC2)c1)c1ccccc1-c1ccc(C(F)(F)F)cc1	32	.	.	7	.	.
COc1cc(Cl)c(C)cc1NC(=O)CNC(=O)Cn1cnc2ccccc2c1=O	11	.	-2	.	-28	4
CCCSc1nc(C)c(-c2csc(C(C#N)=C3CCCC3)n2)cc1C#N	.	62*	0	1	-4	-15
Cc1cc(C(=O)NCCCOC(C)C)c2ccccc2n1	14	.	-21	.	6	13
CCc1nn2c(NCCOC)cc(C)nc2c1-c1ccc(F)cc1	36	.	.	.	.	.
COc1ccc(C2=Nn3c(nnc3-c3ccc(OC)cc3)SC2)cc1	.	4	34	11	8	40*
Cc1ccccc1C(=O)NNC(=O)/C=C/c1ccccc1	6	.	.	.	.	.
CN(CC(=O)Nc1ccccc1Cl)CC(=O)Nc1ccccc1[N+](=O)[O-]	33	.	.	.	.	.
O=C(CCCC(=O)NCc1ccc(F)cc1)NCc1ccc(F)cc1	.	-14	.	.	.	.
COc1cc(/C=C\C(=O)NCc2ccc3[nH]c(C)cc3c2)cc(OC)c1OC	66*	-22	.	.	.	.
COc1ccc(CCNS(=O)(=O)c2ccc(N3CCCC3=O)cc2)cc1	62	-33	-31	.	10	-27
COc1ccccc1OCCN1CSC(=S)N(C)C1	19	21	.	0	.	.
CCS(=O)(=O)N1CCCC(C(=O)NCc2cccc(OC)c2)C1 (centres undefined)	-75	53*	11	.	3	27
Cc1cc(C)cc(N(C(=O)CCC(=O)Nc2ccccn2)C(C(=O)NC(C)C)c2ccc(O)cc2)c1 (centres undefined)	.	8	.	.	.	.
CCOc1cc(/C=C2/NC(=O)NC2=O)cc(Br)c1OCc1ccc(C(=O)O)cc1	42	.	.	.	.	.
CNS(=O)(=O)c1cccc(C(=O)OCC(=O)N(Cc2ccccc2)C(C)(C)C)c1	.	-27	.	.	.	.
COC(=O)C1C(=O)C2=C(CC1C)NC(=O)CC2c1cccc(C)c1 (centres undefined)	-3	9	87*	.	-8	77*
COc1ccc(Cn2nnnc2C(c2cccs2)N2CCOCC2)cc1 (centres undefined)	100*	31	-7	4	11	-10
O=C(CCN1C(=O)COc2ccccc21)N1CCCCC1	21	-8	-12	-1	-18	1
CCCc1cc(=O)[nH]c(SCCCCN2C(=O)c3ccccc3C2=O)n1	50	3	.	.	.	.
COC(=O)c1ccc(CSc2nnc(-c3ccncc3)n2Cc2ccccc2)o1	.	8	0	0	76*	-9
COC(=O)C1C(=O)C2=C(CC1C)NC(=O)CC2c1ccccc1 (centres undefined)	24	-5	-12	0	-7	3
CCN1CCN(c2ncnc3c2sc2nc(N4CCOCC4)c4c(c23)CCC4)CC1	.	.	.	3	.	.
CCn1c(NCc2c[nH]c3ccccc23)nc2ccccc21	20	-4	-19	.	3	12
O=C(NCc1ccco1)c1cc(-c2ccc(Cl)cc2)on1	.	.	66	-1	-44	79*
SMILES	Insulin prom inh	E-sel TNF inh	HUVEC tox TNFa	Phagocyt inh	cytoskel mod	VCAM1 TNFa inh
CCOC(=O)c1sc2nc(-c3cccnc3)ccc2c1N	71*	.	.	.	.	.
O=c1c2ccccc2sn1-c1ccc(S(=O)(=O)N2CCCCC2)cc1	28	-5	-26	.	26	1
Cc1cccc(C)c1NC(=O)COC(=O)COc1ccc2c(C)cc(=O)oc2c1	60*	2	.	-7	.	.
Cc1cc(C(=O)NCc2ccccc2)c(=O)[nH]c1C	73*	.	-8	-1	43	-19
Cc1[nH]n(-c2ccccc2)c(=O)c1C(C[N+](=O)[O-])c1ccccc1Cl (centres undefined)	-50	-26	-37	-1	10	-22
O=S(=O)(N1CCOCC1)n1c(Cc2ccccc2)nc2ccccc21	70*	-1	.	0	.	.
O=C(OCn1ncc(Br)c(Br)c1=O)c1ccc(F)cc1	-186	90*	28	0	-7	81*
O=C(CCl)Nc1cc(-c2ccccc2)nn1-c1ccccc1	87*	20	-2	0	-12	15
CC1(C)Cc2c(sc3nc[nH]c(=O)c23)CO1	100*	.	.	.	.	.
CCN1CCN(c2nc(S(=O)(=O)c3ccc(C)cc3)c(Cl)s2)CC1	18	.	.	.	.	.
Cc1cc2nc(CCN3CCOCC3)n(S(=O)(=O)c3ccc(C(C)(C)C)cc3)c2cc1C	86*	-10	-10	.	8	-33
Cc1ccc2cc(CCNC(=O)c3ccc(C)c([N+](=O)[O-])c3)c(=O)[nH]c2c1	.	.	.	-6	.	.
CC12CCC(C(=O)N(CSC(=S)N/N=C\c3ccccc3Cl)C1=O)C2(C)C (centres undefined)	-10	23	1	.	8	22
COc1ccc(OC)c(S(=O)(=O)N2CCN(c3ccccn3)CC2)c1	74*	-4	0	.	-7	1
CC(NC(=O)COC(=O)Cc1ccsc1)C1CC2CCC1C2 (centres undefined)	27	-4	49	0	-6	88*
O=C1C2C3C=CC(C4CC34)C2C(=O)N1c1ccc2c(c1)OCO2 (centres undefined)	-12	.	.	.	.	.
Cc1ccc2c(c1)nc(-n1nc(C)cc1C)c1nnnn12	21	26	.	.	.	.
O=C1CCC/C(=N/NC(=O)C2CCN(S(=O)(=O)c3cccs3)CC2)C1	23	.	.	.	.	.
O=C(Nc1nc2ccccc2s1)C1CC(=O)N(c2ccc(Br)cc2)C1 (centres undefined)	67*	-2	14	.	.	8
O=C(c1ccccc1)N1CCN(c2ccccc2F)CC1	18	71*	10	.	3	0
Nc1nc(SCC(=O)NCc2ccc3c(c2)OCO3)n[nH]1	65*	.	.	.	.	.
Cc1nn2c(Nc3ccc(F)cc3)c3c(nc2c1-c1ccccc1)CCC3	87*	.	.	-2	.	.
O=C(CN1C(=O)C2CCc3[nH]c4ccccc4c3C2C1=O)N1CCCC1 (centres undefined)	.	.	86*	0	-27	68
CCc1nc(Nc2ccc3c(c2)OCO3)c2oc3ccccc3c2n1	79*	-63	-11	.	-25	-18
CN(C)/C=C(/C(=O)c1ccccc1)n1cncn1	28	.	.	.	.	.
SMILES	Insulin prom inh	E-sel TNF inh	HUVEC tox TNFa	Phagocyt inh	cytoskel mod	VCAM1 TNFa inh
Cc1ccc(NC(=O)CS(=O)CC(=O)N(c2ccc(C)cc2)C(C)C(=O)NC2CCCCC2)cc1 (centres undefined)	-160	-3	-3	.	6	13
CCOC(=O)c1[nH]c2ccccc2c1NC(=S)Nc1cc(C)ccc1C	76*	-1	.	.	.	.
Cc1ccc(N2CC(C(=O)Nc3cccnc3)CC2=O)cc1 (centres undefined)	37	.	16	0	-4	-2
COc1ccccc1N1CCN(C(=O)c2ccc(Br)s2)CC1	.	80*	.	-1	.	.
COc1ccccc1CNC(=O)CSc1nnc2ccc(-c3cccnc3)nn12	.	84*	.	.	.	.
CN(/N=C/c1cccnc1)c1cnc2ccccc2n1	78*	.	.	.	.	.
CC(C)(C)c1ccc(C(=O)OCCNC(=O)c2c(Cl)nc3ccccn23)cc1	-393	22	0	-1	-11	-1
COc1cccc(-n2nnnc2SCC(=O)NC2CCCC2)c1	75*	20	-15	0	13	-2
CCOC(=O)CNNC(=O)Nc1ccc(Cl)c(Cl)c1	75*	6	.	-3	.	.
CC(NC(=O)c1ccc2c(c1)OCCO2)c1ccc(S(N)(=O)=O)cc1 (centres undefined)	-23	55	.	.	.	.
